Results from the supplement of paper PMC11732987, “Enantioselective OTUD7B fragment discovery through chemoproteomics screening and high-throughput optimisation” (Communications Chemistry, 2025).

Tests used:
Experiment in all cases: log2 ratio of Biotin-Ahx-Ub-VS probe labelling (fragment/DMSO); higher = less target engagement (more negative = stronger competition), active = hit call of the paper (q ≤ 0.05, log2 ratio ≤ -1)
Settings in all cases: compound concentration: 200 uM; treatment time: 3 h
[1] = target: UniProt O00507
UniProt O00507, sequence (O00507 whole entry, the tested form may be a part): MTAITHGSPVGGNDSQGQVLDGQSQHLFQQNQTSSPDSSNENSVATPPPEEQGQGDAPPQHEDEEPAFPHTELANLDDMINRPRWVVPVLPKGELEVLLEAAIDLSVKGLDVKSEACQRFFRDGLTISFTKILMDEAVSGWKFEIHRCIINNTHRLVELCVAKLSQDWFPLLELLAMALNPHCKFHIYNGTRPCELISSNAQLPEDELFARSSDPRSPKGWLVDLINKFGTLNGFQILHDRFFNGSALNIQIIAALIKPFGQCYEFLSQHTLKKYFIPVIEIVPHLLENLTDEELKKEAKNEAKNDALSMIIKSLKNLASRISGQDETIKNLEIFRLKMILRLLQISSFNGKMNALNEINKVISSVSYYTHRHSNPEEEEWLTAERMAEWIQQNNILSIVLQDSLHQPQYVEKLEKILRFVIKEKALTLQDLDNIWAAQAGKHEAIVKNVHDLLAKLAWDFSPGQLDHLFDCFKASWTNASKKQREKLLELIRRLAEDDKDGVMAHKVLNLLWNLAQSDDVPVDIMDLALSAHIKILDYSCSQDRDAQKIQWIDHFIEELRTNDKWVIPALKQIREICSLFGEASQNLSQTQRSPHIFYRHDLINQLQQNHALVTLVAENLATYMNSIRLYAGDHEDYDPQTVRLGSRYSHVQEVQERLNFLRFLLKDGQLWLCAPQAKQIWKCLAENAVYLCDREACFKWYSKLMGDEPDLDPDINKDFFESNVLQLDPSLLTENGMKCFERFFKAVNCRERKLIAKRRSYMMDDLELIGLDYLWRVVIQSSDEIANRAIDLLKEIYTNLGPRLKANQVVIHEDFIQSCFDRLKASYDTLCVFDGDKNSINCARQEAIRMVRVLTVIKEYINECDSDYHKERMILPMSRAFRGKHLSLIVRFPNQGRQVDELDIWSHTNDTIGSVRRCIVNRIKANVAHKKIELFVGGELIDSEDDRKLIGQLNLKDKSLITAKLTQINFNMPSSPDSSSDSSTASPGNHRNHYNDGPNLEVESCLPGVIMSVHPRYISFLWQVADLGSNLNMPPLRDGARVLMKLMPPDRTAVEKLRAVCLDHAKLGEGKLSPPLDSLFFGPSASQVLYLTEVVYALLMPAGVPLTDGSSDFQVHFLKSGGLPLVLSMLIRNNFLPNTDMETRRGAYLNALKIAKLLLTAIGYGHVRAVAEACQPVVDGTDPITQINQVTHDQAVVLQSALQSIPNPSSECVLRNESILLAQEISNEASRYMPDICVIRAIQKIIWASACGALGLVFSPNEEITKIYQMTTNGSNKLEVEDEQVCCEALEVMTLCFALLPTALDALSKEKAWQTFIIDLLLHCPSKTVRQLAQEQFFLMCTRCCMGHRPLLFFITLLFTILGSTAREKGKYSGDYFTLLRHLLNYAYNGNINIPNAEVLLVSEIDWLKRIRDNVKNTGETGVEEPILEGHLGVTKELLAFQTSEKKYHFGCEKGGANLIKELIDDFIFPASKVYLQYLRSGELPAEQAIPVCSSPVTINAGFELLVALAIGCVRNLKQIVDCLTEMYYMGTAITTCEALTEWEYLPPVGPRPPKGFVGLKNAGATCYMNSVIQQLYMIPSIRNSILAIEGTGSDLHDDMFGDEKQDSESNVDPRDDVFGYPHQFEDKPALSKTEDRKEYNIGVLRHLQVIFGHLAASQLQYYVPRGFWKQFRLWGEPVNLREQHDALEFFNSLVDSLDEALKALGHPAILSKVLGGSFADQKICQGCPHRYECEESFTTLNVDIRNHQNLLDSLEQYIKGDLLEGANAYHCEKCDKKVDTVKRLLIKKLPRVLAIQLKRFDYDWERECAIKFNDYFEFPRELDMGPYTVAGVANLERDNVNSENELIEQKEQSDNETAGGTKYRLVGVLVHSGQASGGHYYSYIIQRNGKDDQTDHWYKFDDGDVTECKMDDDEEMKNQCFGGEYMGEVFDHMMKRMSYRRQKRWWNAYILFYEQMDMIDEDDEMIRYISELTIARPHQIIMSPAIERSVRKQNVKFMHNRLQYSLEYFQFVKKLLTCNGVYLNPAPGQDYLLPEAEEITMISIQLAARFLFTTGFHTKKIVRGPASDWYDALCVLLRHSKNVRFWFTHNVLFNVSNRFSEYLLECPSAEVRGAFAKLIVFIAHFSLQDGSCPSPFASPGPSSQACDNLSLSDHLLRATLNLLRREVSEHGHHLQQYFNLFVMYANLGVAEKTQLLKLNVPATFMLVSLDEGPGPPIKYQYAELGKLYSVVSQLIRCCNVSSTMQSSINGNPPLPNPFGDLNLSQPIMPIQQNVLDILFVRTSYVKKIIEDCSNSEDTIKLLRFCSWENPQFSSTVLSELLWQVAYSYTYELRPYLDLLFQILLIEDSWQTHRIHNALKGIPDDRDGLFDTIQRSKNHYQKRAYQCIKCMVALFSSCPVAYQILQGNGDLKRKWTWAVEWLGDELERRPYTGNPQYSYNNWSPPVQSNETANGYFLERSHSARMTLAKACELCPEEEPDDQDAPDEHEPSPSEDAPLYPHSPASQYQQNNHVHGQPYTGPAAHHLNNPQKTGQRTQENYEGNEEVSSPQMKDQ
Method in brief: (§1)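 Triplicate samples of HEK293T lysate, 495 µg each, received fragment at 200 µM or vehicle for 3 h, followed by Biotin-Ahx-Ub-VS (0.5 µM final) for 1 h. After NeutrAvidin enrichment of labelled DUBs and LysC/trypsin digestion, peptides were run by diaPASEF LC-MS/MS. The values are average log2 fragment/vehicle ratios from global-median-normalised Spectronaut label-free quantities, tested by unpaired t-test on proteins having ≥2 unique peptides.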

[2] = target: UniProt P51784
UniProt P51784, sequence (P51784 whole entry): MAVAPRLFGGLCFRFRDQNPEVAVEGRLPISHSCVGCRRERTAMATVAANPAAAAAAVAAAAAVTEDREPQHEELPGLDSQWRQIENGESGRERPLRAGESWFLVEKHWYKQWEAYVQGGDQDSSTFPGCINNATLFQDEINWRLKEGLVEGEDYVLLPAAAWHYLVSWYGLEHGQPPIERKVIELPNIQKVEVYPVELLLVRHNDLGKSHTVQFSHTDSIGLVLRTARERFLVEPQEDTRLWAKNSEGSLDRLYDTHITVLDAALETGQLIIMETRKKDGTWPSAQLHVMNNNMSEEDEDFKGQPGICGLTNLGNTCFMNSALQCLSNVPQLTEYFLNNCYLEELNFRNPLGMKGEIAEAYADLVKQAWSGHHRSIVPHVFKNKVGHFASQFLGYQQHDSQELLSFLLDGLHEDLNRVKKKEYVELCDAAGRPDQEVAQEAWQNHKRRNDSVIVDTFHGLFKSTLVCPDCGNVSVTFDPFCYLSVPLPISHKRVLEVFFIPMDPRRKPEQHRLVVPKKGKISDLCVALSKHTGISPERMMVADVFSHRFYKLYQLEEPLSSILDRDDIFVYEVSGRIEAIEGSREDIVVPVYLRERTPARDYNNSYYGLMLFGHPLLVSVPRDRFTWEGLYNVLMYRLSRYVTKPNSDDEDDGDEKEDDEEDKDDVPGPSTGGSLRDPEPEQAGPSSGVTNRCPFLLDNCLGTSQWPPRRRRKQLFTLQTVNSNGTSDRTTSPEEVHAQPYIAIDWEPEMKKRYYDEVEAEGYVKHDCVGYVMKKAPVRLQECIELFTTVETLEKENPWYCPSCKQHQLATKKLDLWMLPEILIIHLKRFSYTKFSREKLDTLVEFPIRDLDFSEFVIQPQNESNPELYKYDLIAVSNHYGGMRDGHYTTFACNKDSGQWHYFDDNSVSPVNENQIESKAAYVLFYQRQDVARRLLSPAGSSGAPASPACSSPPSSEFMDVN
Method in brief: as §1

[3] = target: T1, UniProt Q5T2D3
T1 sequence (whole entry): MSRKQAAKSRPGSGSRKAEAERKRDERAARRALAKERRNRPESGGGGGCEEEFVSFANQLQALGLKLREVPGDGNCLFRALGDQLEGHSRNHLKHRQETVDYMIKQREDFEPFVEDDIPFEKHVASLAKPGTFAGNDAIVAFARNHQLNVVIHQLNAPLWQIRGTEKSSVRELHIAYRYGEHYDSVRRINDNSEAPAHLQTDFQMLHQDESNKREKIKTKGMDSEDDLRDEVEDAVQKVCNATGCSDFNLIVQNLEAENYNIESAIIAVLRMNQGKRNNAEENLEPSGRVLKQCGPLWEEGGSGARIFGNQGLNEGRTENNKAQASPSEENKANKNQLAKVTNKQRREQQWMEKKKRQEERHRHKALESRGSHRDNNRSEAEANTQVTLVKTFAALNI
Method in brief: as §1

[4] = target: T2, UniProt Q8TE49
T2 sequence (whole entry): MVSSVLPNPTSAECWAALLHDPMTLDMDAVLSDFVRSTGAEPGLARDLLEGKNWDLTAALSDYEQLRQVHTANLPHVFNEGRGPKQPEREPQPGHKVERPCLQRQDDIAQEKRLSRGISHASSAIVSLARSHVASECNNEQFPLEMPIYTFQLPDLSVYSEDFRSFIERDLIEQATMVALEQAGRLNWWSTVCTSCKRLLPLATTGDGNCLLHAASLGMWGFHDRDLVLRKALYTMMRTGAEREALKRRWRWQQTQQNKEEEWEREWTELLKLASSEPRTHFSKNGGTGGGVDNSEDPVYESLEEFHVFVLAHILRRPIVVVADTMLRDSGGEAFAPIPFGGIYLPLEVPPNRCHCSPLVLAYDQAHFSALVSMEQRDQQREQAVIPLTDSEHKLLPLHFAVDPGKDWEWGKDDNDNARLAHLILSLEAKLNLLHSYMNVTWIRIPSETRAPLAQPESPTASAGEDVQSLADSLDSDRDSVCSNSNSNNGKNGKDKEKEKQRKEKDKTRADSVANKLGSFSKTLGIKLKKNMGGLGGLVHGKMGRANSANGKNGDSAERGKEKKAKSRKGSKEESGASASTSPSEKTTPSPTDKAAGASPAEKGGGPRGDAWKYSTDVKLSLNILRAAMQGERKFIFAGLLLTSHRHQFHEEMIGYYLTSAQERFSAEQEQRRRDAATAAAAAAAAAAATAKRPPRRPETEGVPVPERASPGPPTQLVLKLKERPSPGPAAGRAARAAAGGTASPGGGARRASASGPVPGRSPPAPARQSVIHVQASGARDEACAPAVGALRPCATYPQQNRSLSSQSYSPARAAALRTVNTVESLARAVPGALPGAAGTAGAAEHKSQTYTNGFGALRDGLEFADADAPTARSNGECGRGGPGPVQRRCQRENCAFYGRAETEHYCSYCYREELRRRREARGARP
Method in brief: as §1

[5] = target: T3, UniProt Q9P2H5
T3 sequence (whole entry): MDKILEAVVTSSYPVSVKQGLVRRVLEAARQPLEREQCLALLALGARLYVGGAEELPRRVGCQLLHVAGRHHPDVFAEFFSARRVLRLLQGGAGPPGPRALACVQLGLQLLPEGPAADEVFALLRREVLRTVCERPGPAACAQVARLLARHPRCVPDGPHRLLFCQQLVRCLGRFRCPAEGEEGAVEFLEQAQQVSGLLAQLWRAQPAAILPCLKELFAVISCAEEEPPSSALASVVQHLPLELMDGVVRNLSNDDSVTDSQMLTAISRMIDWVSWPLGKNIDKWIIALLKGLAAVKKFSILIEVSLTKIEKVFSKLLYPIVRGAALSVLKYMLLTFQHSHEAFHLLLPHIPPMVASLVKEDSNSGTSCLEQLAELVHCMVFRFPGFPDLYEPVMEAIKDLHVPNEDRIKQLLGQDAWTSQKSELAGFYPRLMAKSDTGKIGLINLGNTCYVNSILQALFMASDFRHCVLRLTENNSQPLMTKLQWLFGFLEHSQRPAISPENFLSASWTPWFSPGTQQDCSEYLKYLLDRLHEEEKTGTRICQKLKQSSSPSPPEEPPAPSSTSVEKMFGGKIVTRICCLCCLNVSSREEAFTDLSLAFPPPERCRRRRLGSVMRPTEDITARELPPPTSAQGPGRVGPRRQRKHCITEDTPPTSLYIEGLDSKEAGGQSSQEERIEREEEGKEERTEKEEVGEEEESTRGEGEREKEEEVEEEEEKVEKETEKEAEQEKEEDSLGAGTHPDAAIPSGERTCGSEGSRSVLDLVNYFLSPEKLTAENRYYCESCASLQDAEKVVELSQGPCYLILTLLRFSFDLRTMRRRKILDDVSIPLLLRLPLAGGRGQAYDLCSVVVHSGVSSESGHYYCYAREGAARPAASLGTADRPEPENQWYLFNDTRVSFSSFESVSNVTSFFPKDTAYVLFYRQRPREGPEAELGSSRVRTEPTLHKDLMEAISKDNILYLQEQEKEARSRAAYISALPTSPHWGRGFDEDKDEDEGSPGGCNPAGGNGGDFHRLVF
Method in brief: as §1

[6] = target: T4, UniProt Q9UGI0
T4 sequence (whole entry): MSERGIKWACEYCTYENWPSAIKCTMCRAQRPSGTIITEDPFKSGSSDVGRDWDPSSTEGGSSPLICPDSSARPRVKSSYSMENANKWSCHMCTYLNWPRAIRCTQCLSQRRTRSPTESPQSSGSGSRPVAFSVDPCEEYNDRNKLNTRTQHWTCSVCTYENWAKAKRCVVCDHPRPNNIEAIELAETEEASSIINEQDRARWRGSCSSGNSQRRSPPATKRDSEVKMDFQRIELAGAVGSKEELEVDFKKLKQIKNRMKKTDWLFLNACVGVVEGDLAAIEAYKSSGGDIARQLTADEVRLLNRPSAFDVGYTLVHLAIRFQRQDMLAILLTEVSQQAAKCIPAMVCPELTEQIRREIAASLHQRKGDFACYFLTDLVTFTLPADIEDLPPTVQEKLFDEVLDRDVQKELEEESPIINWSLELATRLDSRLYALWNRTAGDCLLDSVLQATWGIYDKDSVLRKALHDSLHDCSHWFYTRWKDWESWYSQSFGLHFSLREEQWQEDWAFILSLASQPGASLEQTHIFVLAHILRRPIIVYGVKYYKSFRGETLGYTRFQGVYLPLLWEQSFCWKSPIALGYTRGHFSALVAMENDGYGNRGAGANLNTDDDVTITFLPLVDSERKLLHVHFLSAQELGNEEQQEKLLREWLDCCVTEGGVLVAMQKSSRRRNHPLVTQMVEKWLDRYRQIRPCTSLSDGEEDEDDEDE
Method in brief: as §1

[7] = target: T5, YOD1 (UniProt Q5VVQ6)
T5 sequence (whole entry): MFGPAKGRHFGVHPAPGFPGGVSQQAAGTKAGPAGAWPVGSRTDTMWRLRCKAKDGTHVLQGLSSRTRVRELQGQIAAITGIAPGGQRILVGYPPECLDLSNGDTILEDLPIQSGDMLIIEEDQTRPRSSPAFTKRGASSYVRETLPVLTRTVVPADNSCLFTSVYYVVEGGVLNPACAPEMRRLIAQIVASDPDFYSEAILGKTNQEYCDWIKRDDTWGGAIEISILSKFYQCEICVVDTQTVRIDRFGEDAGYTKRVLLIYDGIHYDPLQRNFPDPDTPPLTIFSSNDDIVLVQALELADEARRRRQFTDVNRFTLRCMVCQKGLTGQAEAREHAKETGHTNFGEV
Method in brief: as §1

Measured: log2 ratio of Biotin-Ahx-Ub-VS probe labelling

O=C(CCl)Nc1ccc(F)cc1Cl
inactive: [1] -0.442 | [2] -0.238 | [3] -0.425 | [4] -1.35 | [5] -0.211 | [7] -0.759
active: [6] -1.18

Cl.O=C(CCl)N[C@H]1C[C@@H](n2cccn2)C1
inactive: [1] -0.599 | [2] 0.0814 | [3] 0.0298 | [4] -0.369 | [5] 0.122 | [6] -0.284 | [7] -0.324

CNC(=O)C1CCN(C(=O)CCl)CC1
inactive: [1] -0.581 | [2] 0.091 | [3] 0.0899 | [4] -0.129 | [5] 0.179 | [6] 0.0343 | [7] -0.239

CS(=O)(=O)N1CCCN(C(=O)CCl)CC1
inactive: [1] 0.0618 | [2] -0.0587 | [3] -0.154 | [4] -0.261 | [5] -0.224 | [6] -0.469 | [7] 0.146

Cc1nc(CN2CCN(C(=O)CCl)CC2)cs1
inactive: [1] -0.246 | [2] -0.106 | [3] -0.213 | [4] -0.382 | [5] -0.401 | [6] -0.214 | [7] -0.111

Cc1ccc(CN(CCO)C(=O)CCl)cc1
inactive: [1] -0.468 | [2] -0.204 | [3] -0.439 | [4] -0.837 | [5] -0.351 | [7] -0.163
active: [6] -1.16

O=C(CCl)NCCC1=CCCCC1
inactive: [1] 0.347 | [2] 0.0951 | [3] -0.215 | [4] -0.191 | [5] -0.0991 | [6] -0.159 | [7] 0.16

O=C(CCl)Nc1cc(Cl)ccc1C(=O)O
inactive: [1] 0.337 | [2] 0.177 | [3] -0.138 | [4] -0.2 | [5] -0.258 | [6] -0.128 | [7] 0.233

CCC(NC(=O)CCl)c1ccc(Cl)cc1 (stereo not drawn)
inactive: [1] 0.32 | [2] 0.0791 | [3] -0.182 | [4] -0.735 | [5] -0.319 | [6] -0.279 | [7] 0.188

O=C(CCl)NCc1noc(C2CC2)n1
inactive: [1] -0.504 | [2] 0.0106 | [3] -0.464 | [4] -0.385 | [5] -0.13 | [6] -0.133 | [7] -0.415

O=C(CCl)N1CC2(CCOCC2)C1
inactive: [1] -0.0593 | [2] 0.164 | [3] -0.249 | [4] -0.469 | [5] -0.109 | [6] -0.328 | [7] -0.131

CC(C)n1nccc1NC(=O)CCl
active: [4] -1.34
inactive: [1] -0.0553 | [2] 0.033 | [3] -0.201 | [5] -0.152 | [6] -0.9 | [7] 0.0661

CS(=O)(=O)c1ccc(CNC(=O)CCl)cc1
inactive: [1] -0.143 | [2] -0.0799 | [3] -0.383 | [4] -0.563 | [5] 0.0147 | [6] -0.189 | [7] -0.172

O=C(CCl)Nc1cccc(C(=O)N2CCSCC2)c1
inactive: [1] -0.587 | [2] -0.172 | [3] -0.17 | [4] -0.399 | [5] 0.0593 | [6] -0.309 | [7] -0.58

O=C(CCl)N1CCN(c2nc3ccccc3o2)CC1
inactive: [1] -0.666 | [2] -0.255 | [3] -0.0854 | [4] -0.515 | [5] -0.57 | [6] -0.691 | [7] -0.434

Cc1ncsc1CCNC(=O)CCl
inactive: [1] 0.115 | [2] 0.269 | [3] -0.0368 | [4] -0.0765 | [5] -0.0174 | [6] -0.0599 | [7] 0.0977

CCN1C(=O)C2CN(C(=O)CCl)CCN2C1=O (stereo not drawn)
inactive: [1] 0.428 | [2] 0.0433 | [3] -0.0669 | [4] -0.958 | [5] -0.223 | [6] 0.112 | [7] 0.177

CC(NC(=O)CCl)c1cc2n(n1)CCCC2.Cl (stereo not drawn)
inactive: [1] 0.229 | [2] 0.0045 | [3] 0.0101 | [4] -0.631 | [5] -0.0486 | [6] 0.22 | [7] -0.00538

CCc1c[nH]c(CNC(=O)CCl)n1.Cl
inactive: [1] -0.772 | [2] -0.123 | [3] -0.363 | [4] -0.324 | [5] -0.147 | [6] -0.736 | [7] -0.491
